NIH3T3 tox: cytotoxic compounds in NIH 3T3 cells; AID 1345082; NIH 3T3 viability, CellTiter-Glo ATP luminescence, 48-72 h; 94,000 compounds, 4.3% hits; Potency, µM (series often up to 96.7 µM), without a hit: top-dose activity change, negative = cytotoxicity, usual class: inhibitors; further: on the % scale 0 is the no-effect control and ±100 the full control effect; nearly all actives have a fitted effect of over 55% in size
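ATP-dependent luminescence (CellTiter-Glo) served as the viability signal for NIH 3T3 cells treated with compound for 48 or 72 hr at 37 °C.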
GPT2 inh: GPT2 alanine aminotransferase inhibition | Potency, µM (series often up to 57.7 µM), for the others: at the highest dose activity change, negative = inhibition, actives largely listed as inhibitors | 100,000 compounds, 0.25% hits | Q8TD30 | AID 1671188 | Recombinant GPT2, coupled pyruvate oxidase/HRP Amplex Red fluorescence; further: on the % scale 0 is the no-effect control and ±100 the full control effect; nearly all actives have a fitted effect of over 60% in size
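Fluorescence read-out: pyruvate from GPT2 turnover coupled to pyruvate oxidase, HRP and Amplex Red (0.2mM ThPP, 0.2U/mL PO and HRP, 50uM Amplex final). Substrates 250uM a-KG, 2mM L-alanine; enzyme 10ng/uL; 30 min RT.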
HEK cytotox: cytotoxic compounds in HEK 293 cells; HEK 293 viability, ATP luminescence (CellTiter-Glo), 48-72 h; 94,000 compounds, 6.6% hits; Potency, µM (doses to about 115 µM), for inactives: at the top dose activity change, negative = cytotoxicity, hits mostly inhibitors; AID 1345083; further: on the % scale 0 is the no-effect control and ±100 the full control effect; nearly all actives have a fitted effect of over 60% in size
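HEK 293 seeded at 250 cells/well receive compound via pintool. After 48 or 72 hr at 37 degree Celsius, 5% CO2 and 95% humidity, CellTiter-Glo is dispensed and luminescence read following 10 min at room temperature.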
hNpr1 antagonist: human Npr1 receptor antagonism; 76,000 compounds, 1.6% hits; AID 1347048; HEK293 hNpr1 GloSensor cGMP, ANP-stimulated luminescence; Potency, µM (series often up to 46.3 µM), inactives show at the highest dose activity change, negative = inhibition, most hits filed as inhibitors; calls by dose curve; further: on the % scale 0 is the no-effect control and ±100 the full control effect; nearly all actives have a fitted effect of over 60% in size
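Compound pre-incubated 30 min at room temperature on GloSensor-loaded HEK293 cells stably carrying hNpr1 and the pGS-40F cGMP biosensor. Stimulation uses hNppA at 0.1 nM final; luminescence is taken at baseline and 20 min post-agonist.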
Luciferase inh: inhibitors of firefly (Photinus pyralis) luciferase; P08659; purified P. pyralis luciferase, luminescence, biochemical; Potency, µM (doses to about 115 µM), usual class: inhibitors; 76,000 compounds, 2.5% hits; further: on the % scale 0 is the no-effect control and ±100 the full control effect; nearly all actives have a fitted effect of over 65% in size
Target sequence (P08659 whole entry, looked up): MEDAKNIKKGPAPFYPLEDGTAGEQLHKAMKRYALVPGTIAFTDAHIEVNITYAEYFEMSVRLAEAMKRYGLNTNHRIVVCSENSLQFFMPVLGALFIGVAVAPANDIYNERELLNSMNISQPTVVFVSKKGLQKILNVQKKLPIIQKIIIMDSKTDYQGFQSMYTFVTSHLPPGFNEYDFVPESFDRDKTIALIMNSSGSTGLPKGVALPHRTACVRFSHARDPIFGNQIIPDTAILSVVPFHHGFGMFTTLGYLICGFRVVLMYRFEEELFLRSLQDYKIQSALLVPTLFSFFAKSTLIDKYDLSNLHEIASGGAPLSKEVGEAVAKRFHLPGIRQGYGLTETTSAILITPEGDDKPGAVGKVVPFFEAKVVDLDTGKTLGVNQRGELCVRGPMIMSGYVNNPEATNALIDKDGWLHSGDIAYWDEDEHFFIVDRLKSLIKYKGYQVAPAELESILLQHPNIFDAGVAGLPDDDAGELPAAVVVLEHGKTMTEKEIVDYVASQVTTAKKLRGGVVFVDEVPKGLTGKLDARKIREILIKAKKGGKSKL
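Inhibitors were tested against purified firefly luciferase in a biochemical, low-substrate format (both substrates at 10uM) and luminescence measured with a CCD imager.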
NPR1 antag cnf: confirmation of human Npr1 natriuretic peptide receptor antagonists. 1,400 compounds, 76% hits. Potency, µM (series often up to 57.6 µM), without a hit: at the highest dose activity change, negative = inhibition, most hits filed as inhibitors. HEK293 hNpr1 cGMP GloSensor luminescence, ANP-stimulated. shares compounds with hNpr1 antagonist; calls by dose curve; further: nearly all actives have a fitted effect of over 70% in size
NPR2 antag: hNpr2 antagonism, selectivity versus Npr1; HEK293 hNpr2 GloSensor cGMP luminescence, CNP-stimulated; 1,400 compounds, 67% hits; shares compounds with hNpr1 antagonist; Potency, µM (series often up to 57.6 µM), for the others: at the top dose activity change, negative = inhibition, actives largely listed as inhibitors; calls by dose curve; further: nearly all actives have a fitted effect of over 70% in size
FLuc inh counter: inhibits firefly luciferase, false Npr1 antagonist flag; 1,400 compounds, 0.7% hits; Potency, µM (top dose mostly 57.6 µM), for inactives: top-dose activity change, negative = inhibition, usual class: inhibitors; shares compounds with hNpr1 antagonist; purified FLuc enzyme, luminescence, Km substrate; further: 0% is about no effect
GloSensor cGMP: counter-screen for Npr1 antagonists: GloSensor control cell line. shares compounds with hNpr1 antagonist. HEK293 GloSensor cGMP, SNP-stimulated, luminescence. Potency, µM (titrated, usually from 57.6 µM), inactives show top-dose activity change, negative = inhibition, actives largely listed as inhibitors. 1,400 compounds, 69% hits. AID 1347051; calls by dose curve; further: on the % scale 0 is the no-effect control and ±100 the full control effect; nearly all actives have a fitted effect of over 70% in size
The depositor's hits bear a star; i = inactive; ? = inconclusive; . = no result given; [ ] = another dose, or the depositor's remark. Compounds with a hit are over-represented: about 10% of the library has one in this group of screens. Unless noted, the call rests on the fitted dose curve; in most records, active means well fitted curve in the direction sought with a large enough effect; inconclusive means small, poorly fitted or top-dose-only effect, or another doubt; inactive means no such curve, though single readings can be large; an effect the other way counts as inactive or inconclusive. Potency means the concentration at half of the fitted maximal effect.

SMILES	NIH3T3 tox	GPT2 inh	HEK cytotox	hNpr1 antagonist	Luciferase inh	NPR1 antag cnf	NPR2 antag	FLuc inh counter	GloSensor cGMP
CCn1ncc(NC(=O)Cn2ncc3cc(-c4cccc(F)c4F)ccc32)n1	-54.0%	-3.9%	-66.8%	?	?	.	.	.	.
Cc1noc(-c2ccc(OC3CN(C(=O)NCc4ccc(F)cc4)C3)cc2)n1	?	i	?	12.6µM*	i	27.3µM*	?	-0.7%	24.3µM*
O=C(CC1CCCCC1)Nc1cccc(-c2nnc3n2CCCC3)c1	-4.7%	i	-1.6%	-9.9%	i	.	.	.	.
CCc1ccc(C(=O)N2CCC(Cc3nc(-c4ccc(F)cc4)no3)CC2)cc1	?	0.0%	?	1.26µM*	i	1.53µM*	1.72µM*	4.2%	1.53µM*
Cc1nn2c(c1-c1ccccc1OCc1ccccc1)N(C(=O)C1CCOCC1)CCC2	?	?	?	-19.9%[70.6 µM]	i	.	.	.	.
O=C(c1cnccn1)N1CC(F)(F)C[C@H]1c1nc(-c2ccccc2)no1	-27.0%	-6.7%	-6.5%	-1.8%	i	.	.	.	.
CC1(CCCCc2ccccc2)COc2ccc(C(=O)N3CC(O)C3)cc2N1 (configuration not stated)	?	-8.3%[88.5 µM]	?	35.5µM*	i	39.6µM*	35.3µM*	0.9%[86.2 µM]	31.4µM*
Nc1ccc2ncnc(N3CCCC3)c2c1	-21.7%	1.9%	?	-9.4%	i	.	.	.	.
Cc1noc(C)c1[S+](=O)([O-])N1CCc2nc(C(C)C)nc(-c3ccc(O)cc3)c2C1	?	i	?	-3.9%	i	-23.7%	?	1.2%[86.2 µM]	8.5%
CCCCCc1ccc(/C=C/C(=O)Nc2cc(Cl)ccc2C(=O)O)cc1	.	i	.	.	.	.	.	.	.
CC1(CCCCc2ccccc2)COc2ccc(C(=O)NC3CC3)cc2N1 (configuration not stated)	?	-12.1%[88.5 µM]	?	20µM*	i	35.3µM*	28µM*	-1.3%[86.2 µM]	17.7µM*
O=C(Nc1ccon1)[C@@H]1C[C@@H](c2ccc(F)cc2)N(Cc2ccccc2)C1	?	-8.8%[88.5 µM]	31.6µM*	15.8µM*	i	31.4µM*	19.8µM*	2.2%[86.2 µM]	17.7µM*
Cc1cc(C(=O)N2CCC(F)(c3nc(-c4ccncc4)no3)CC2)n(C)n1	-26.2%	i	?	11.2µM*	i	27.3µM*	30.6µM*	1.9%	27.3µM*
O=C1N(C2CCN(Cc3ccc(C(F)(F)F)cc3)CC2)Cc2cccn21	-28.8%	0.9%	?	.	.	15.3µM*	17.2µM*	-2.5%	12.2µM*
O=C(Cc1ccc(Cl)cc1)N1CCC(n2cc(-c3nc(-c4ccccc4)no3)nn2)CC1	-8.2%	-3.9%	?	-27.3%	i	.	.	.	.
O=C1N(Cc2cccnc2)C[C@H]2CN(Cc3ccc(C(F)(F)F)cc3)CCN12	?	1.7%[88.5 µM]	?	10µM*	i	12.5µM*	17.7µM*	2.2%[86.2 µM]	12.5µM*
O=C(CCc1nc2ccccc2c(=O)[nH]1)NC1CCCc2c1[nH]c1c(Cl)cccc21 (configuration not stated)	?	i	?	-3.5%	i	.	.	.	.
Cc1ccc(C(=O)N2CCCC3(C2)NC(=O)N(Cc2ccc(Cl)cc2)C3=O)cc1F (configuration not stated)	-21.8%	i	?	8.4%	i	.	.	.	.
c1ccc2sc([C@H]3CCN(CC4CCCCC4)C3)nc2c1	?	i	?	-5.3%[70.6 µM]	i	.	.	.	.
COCCN1C(=O)c2ccccc2C(C(=O)Nc2cccc(C)n2)C12CCCC2 (configuration not stated)	-17.5%	i	?	-1.5%	i	.	.	.	.
CN1CCC(NC[C@H]2O[C@H](Cc3cc(-c4cccc(O)c4)on3)CC[C@@H]2O)CC1	-1.9%[174 µM]	-1.5%[88.5 µM]	-0.2%[172 µM]	?	i	?	-26.7%[86.2 µM]	-12.7%[86.2 µM]	?
Cc1cc(=O)n(CC(=O)Nc2ccc(C)c(F)c2)c(N2CCc3ccccc3C2)n1	?	i	8.91µM*	15.8µM*	i	-16.6%	-26.3%	0.5%	-20.3%
c1ccc(Nc2cc3c(cn2)CN(Cc2cnc[nH]2)CCN3)cc1	?	i	?	-1.9%[70.6 µM]	?	.	.	.	.
Nc1nc(NC2CC2)cc(-c2cccc(Cl)c2Cl)n1	.	i	.	.	.	.	.	.	.
Cc1ccccc1-c1cnc2[nH]cc(CC(=O)NCc3ccccc3)c2c1	-21.0%[138 µM]	-4.4%[88.5 µM]	?	12.6µM*	i	25µM*	25µM*	-0.2%[86.2 µM]	14µM*
SMILES	NIH3T3 tox	GPT2 inh	HEK cytotox	hNpr1 antagonist	Luciferase inh	NPR1 antag cnf	NPR2 antag	FLuc inh counter	GloSensor cGMP
Cc1nn2c(c1-c1ccccc1-c1ccccc1)N(Cc1ccc(O)cc1)CCC2	8.91µM*	-7.1%[88.5 µM]	7.94µM*	3.55µM*	i	2.8µM*	4.98µM*	1.8%[86.2 µM]	3.53µM*
Cc1ccc(C(=O)N2CCC(Cc3nc(-c4ccccc4)no3)CC2)s1	?	3.2%	31.6µM*	6.31µM*	i	7.69µM*	9.68µM*	0.9%	8.62µM*
O=C(NCCc1ccccc1)Nc1cccc(-c2nnc3n2CCCC3)c1	-13.6%	3.6%	?	-14.4%	i	.	.	.	.
Cn1nccc1C(=O)N1CCC2(CC1)OCCN(Cc1ccccc1F)C2=O	-19.7%[138 µM]	-10.3%[88.5 µM]	?	31.6µM*	i	35.3µM*	31.4µM*	0.1%[86.2 µM]	31.4µM*
COc1cccc(-c2noc(CC3CCN(C(=O)CCCc4ccccc4)CC3)n2)c1	?	i	?	?	i	?	?	-0.4%	30.6µM*
Cc1ccc(S(=O)(=O)N2CCc3c(C(=O)NCC(C)C)cccc32)cc1	?	i	?	?	i	?	?	-0.5%	?

Source: PubChem BioAssay (National Center for Advancing Translational Sciences (NCATS))
